High-throughput results: PubChem BioAssay, several laboratories
Rows were chosen to be rich in hits. Some 3.8% of all compounds tested hit in one or more screens of this group.
CR mimetic SO: caloric restriction mimetics inhibiting age-related superoxide in yeast | S. cerevisiae aged cells, superoxide DHE fluorescence; active compounds read low | 0.18% of 330,000 active | superoxide response (% of plate mean), % at 10 µM | AID 2690;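 active means superoxide response under a set limit, about three screen SD below normal, cut at about 65% in these data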;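 further: yeast aged for seven days with compound at 30 °C before DHE staining; 100% = average MFI of all compound-treated wells on the plate with controls excluded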
MPTP block: permeability transition pore inhibition. 1.4% of 360,000 active. isolated mouse mitochondria, Ca2+ swelling absorbance, 30 min. inhibition, % at 10 µM;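 active means inhibition of 50% or more, scaled per plate between neutral and stimulator controls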;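 further: 0% = DMSO wells given calcium and 100% = 1 mM EGTA wells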
aDG glyco up: increases alpha dystroglycan glycosylation | Pro5-aDG cells, alpha-DG glycosylation AlphaScreen (IIH6); 0% Pro5, 100% B10-LARGE cell signal | activation, % at 10 µM | 0.22% of 360,000 active;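 active means activation of at least 8% versus controls, or a plate z-score of at least 8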;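 further: Pro5 are CHO cells carrying HIG-tagged alpha-DG that lacks glycosylation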
H9c2 protect: protects H9c2 cardiomyocytes from peroxide injury. H2O2 injury protection, ATPLite, 2 h. 0.63% of 360,000 active. protection from H2O2 cell death, % at 20 µM;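 active means compounds giving at least 50% protection of heart cells from peroxide-induced death in the single-dose screen, raw or plate-pattern-corrected value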;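 further: 0% = DMSO wells with peroxide and 100% = DMSO wells without peroxide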
FAS-TE inh: blocks the thioesterase domain of human fatty acid synthase | P49327 | recombinant FAS-TE, OMFH fluorogenic substrate, fluorescence endpoint | inhibition, % at 15 µM | 0.67% of 360,000 active;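 active means compounds whose normalised, plate-corrected inhibition of enzyme fluorescence in the single-dose primary screen is 50% or more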;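 further: 0% = DMSO with enzyme and 100% = substrate without enzyme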
Target sequence (P49327 whole entry, looked up, the tested form may be a part): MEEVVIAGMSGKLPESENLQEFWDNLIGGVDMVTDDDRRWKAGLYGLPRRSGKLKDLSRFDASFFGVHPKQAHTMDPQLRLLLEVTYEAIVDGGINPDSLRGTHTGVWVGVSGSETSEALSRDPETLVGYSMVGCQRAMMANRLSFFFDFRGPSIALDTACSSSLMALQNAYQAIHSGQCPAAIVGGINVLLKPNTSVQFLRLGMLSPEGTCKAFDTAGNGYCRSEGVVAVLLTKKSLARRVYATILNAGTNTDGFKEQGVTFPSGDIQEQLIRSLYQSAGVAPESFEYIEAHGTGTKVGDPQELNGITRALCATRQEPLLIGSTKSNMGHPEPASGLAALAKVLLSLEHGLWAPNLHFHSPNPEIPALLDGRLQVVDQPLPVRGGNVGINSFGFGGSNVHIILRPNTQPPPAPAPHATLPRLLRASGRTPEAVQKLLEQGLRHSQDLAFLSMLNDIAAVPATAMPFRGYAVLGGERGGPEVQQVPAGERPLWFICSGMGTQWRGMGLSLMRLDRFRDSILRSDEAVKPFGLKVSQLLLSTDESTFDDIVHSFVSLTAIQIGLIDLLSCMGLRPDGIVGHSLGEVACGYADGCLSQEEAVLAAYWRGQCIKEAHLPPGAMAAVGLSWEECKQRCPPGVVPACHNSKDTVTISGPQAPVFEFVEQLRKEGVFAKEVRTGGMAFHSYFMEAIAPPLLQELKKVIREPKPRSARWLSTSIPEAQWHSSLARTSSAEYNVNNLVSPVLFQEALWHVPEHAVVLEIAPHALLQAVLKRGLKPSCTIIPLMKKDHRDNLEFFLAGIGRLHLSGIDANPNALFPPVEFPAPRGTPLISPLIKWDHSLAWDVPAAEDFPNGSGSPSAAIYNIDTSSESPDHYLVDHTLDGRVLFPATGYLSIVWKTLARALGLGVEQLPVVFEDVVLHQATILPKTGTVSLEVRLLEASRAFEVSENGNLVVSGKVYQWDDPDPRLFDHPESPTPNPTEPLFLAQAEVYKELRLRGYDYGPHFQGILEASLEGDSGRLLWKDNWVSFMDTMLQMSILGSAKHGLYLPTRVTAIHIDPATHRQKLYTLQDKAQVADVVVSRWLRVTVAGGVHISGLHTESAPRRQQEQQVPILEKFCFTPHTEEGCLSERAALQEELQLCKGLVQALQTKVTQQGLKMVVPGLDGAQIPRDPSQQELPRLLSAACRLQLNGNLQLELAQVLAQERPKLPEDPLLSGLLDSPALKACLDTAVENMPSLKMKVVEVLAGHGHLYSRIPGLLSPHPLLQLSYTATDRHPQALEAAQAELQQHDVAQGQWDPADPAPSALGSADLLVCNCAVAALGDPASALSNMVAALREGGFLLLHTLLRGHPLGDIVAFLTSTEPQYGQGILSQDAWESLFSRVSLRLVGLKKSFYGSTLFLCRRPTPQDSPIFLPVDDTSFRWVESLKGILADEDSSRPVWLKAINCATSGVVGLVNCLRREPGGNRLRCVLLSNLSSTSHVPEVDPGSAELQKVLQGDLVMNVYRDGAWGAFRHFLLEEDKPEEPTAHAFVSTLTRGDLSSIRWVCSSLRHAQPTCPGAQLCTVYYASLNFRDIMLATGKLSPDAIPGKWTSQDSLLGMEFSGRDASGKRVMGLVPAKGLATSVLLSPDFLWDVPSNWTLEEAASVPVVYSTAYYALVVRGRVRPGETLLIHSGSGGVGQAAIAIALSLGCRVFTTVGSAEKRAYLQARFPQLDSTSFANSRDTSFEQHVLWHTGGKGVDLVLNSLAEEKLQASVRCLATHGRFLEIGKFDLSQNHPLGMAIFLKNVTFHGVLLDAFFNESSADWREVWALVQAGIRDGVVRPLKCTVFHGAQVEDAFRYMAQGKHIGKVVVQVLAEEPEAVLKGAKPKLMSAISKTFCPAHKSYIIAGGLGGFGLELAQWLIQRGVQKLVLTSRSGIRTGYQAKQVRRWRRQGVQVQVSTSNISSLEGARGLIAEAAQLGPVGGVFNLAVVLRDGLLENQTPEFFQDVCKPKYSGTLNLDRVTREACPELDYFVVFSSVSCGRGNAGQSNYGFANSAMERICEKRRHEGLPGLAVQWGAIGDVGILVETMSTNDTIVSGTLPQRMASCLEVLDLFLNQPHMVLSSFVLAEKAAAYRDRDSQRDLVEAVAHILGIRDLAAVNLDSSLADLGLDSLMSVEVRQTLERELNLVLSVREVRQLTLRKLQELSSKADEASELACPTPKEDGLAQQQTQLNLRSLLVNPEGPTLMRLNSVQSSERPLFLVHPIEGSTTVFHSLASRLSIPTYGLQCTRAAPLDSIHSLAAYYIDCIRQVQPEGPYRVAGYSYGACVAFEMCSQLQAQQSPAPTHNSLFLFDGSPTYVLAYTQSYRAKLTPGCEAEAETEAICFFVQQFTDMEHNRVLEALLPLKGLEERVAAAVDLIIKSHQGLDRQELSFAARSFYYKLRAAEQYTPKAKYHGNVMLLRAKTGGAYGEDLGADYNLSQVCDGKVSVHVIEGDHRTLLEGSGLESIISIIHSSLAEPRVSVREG
SUMO Mot1 rescue: blocks SUMOylation pathway, rescuing yeast Mot1-301 growth | S. cerevisiae Mot1-301 growth rescue, ATP luminescence, 38.5C; percent above DMSO median, 100 means doubled | 1% of 320,000 active | growth rescue, % at 18.8 µM;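 active means every valid replicate shows activation above 250% relative to neutral control wells; inactive means the rest, any valid replicate at or below 250%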;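 further: OY570 slx delta 5 strain wells were the positive control but not used for scaling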
Superoxide pick: confirmation of caloric restriction mimetics inhibiting yeast age-related superoxide. shares compounds with CR mimetic SO. S. cerevisiae aging, superoxide DHE fluorescence; active compounds read low. superoxide response (% of plate), % at 10 µM. 1% of 850 active. AID 434994;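 active means superoxide signal below 65% of the plate average of sample wells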;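 further: cells aged with compound for 7 days at 30 degrees C before staining; 100% equals mean DHE fluorescence of all compound wells on the plate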
DHE counter: counter-screen for compounds affecting DHE oxidation and fluorescence in yeast. fluorescence response, % at 10 µM. shares compounds with CR mimetic SO. 850 tested, under 10 active. S. cerevisiae BY4741, flow cytometry; active compounds read low;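 active means fluorescence response below 15%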;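 further: percent of the mean fluorescence averaged over all compound wells on the plate; lower means stronger quenching of DHE signal or ROS scavenging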
The depositor's hits bear a star; x = not tested or not shown.

SMILES	CR mimetic SO	MPTP block	aDG glyco up	H9c2 protect	FAS-TE inh	SUMO Mot1 rescue	Superoxide pick	DHE counter
CC(C)(C)c1ccc(C(=O)C2CCCN(C3CCC3)C2)cc1 (centres undefined)	65*	-4	0	-6	-6	90	121	119
Cn1c(=O)c2c(nc(N/N=C/c3c(O)n(C4CCCCC4)c(=S)[nH]c3=O)n2C)n(C)c1=O	105	0	0	68*	18	4	x	x
Cc1ccc(C(O)(C(=O)OC(C)C)C(O)c2ccc(F)cc2)cc1 (centres undefined)	x	1	0	x	x	x	x	x
COc1ccc(N/N=C/c2c(O)n(-c3cccc(C)c3)c(=O)[nH]c2=O)cc1	86	0	0	-7	-5	216	x	x
NC(=Nc1ccccc1)NN=Cc1c[nH]c2ccccc12	x	20	0	-11	-9	x	x	x
NC(=O)c1ccc(N=Nc2c(O)[nH]c(=O)[nH]c2=O)cc1	88	x	x	x	x	-11	x	x
C[C@]12CCC3C(CC[C@H]4C[C@@H](O)CC[C@]34C)C1[C@H]1CN=N[C@H]1[C@@H]2O (some centres undefined)	108	-1	0	14	-3	8	134	120
COc1ccc(C(c2nnnn2C2CCCC2)N2CCC3(CC2)C(=O)NCN3c2ccccc2)cc1 (centres undefined)	x	1	0	20	10	x	x	x
CC12CCC3C(CCC4CC(=O)C(C(O)C(F)(F)F)CC43C)C1CCC2O (centres undefined)	x	2	0	6	11	x	101	115
C[C@]12CCC(=O)C[C@H]1CC[C@@H]1[C@@H]2CC[C@]2(C)[C@@H](O)CC[C@@H]12	73	x	x	x	x	250	99	118
C=CCn1c(O)c(C(CC)=NCc2ccc3c(c2)OCO3)c(=O)[nH]c1=O	91	2	0	11	2	-19	x	x
COc1ccc(-n2c(O)c(C(C)=NCC3CCCO3)c(=O)[nH]c2=O)cc1 (centres undefined)	56*	0	0	0	-7	5	107	126
C[C@]12CCC3C(CC[C@@H]4[C@H]5O[C@H]5CC[C@]34C)C1CC[C@@H]2O (some centres undefined)	x	-2	0	-3	2	x	78	93
C[C@]12CCC3C(CC[C@H]4C[C@@H](O)CC[C@]34C)C1CCC2=O (some centres undefined)	63*	1	0	17	-3	49	90	103
Cc1c(CCN)ccc2c1[nH]c1ccccc12	65*	-2	0	8	-6	-4	x	x
CCCCCCn1c(O)c(C(C)=NC)c(=O)[nH]c1=O	105	0	0	3	-2	-9	x	x
Cc1ccccc1-n1c(O)c(/C=N/Nc2nc3c(c(=O)n(C)c(=O)n3C)n2C)c(=O)[nH]c1=S	104	-1	0	8	-11	-13	x	x
C=CCOC(=O)C1C(C(=O)O)C2(Cl)C(Cl)=C(Cl)C1(Cl)C2(Cl)Cl (centres undefined)	x	-2	0	-1	1	x	x	x
CN1CCN(c2ccc(Cl)cc2N)CC1	101	0	0	-3	-3	12	x	x
CCN1CCN(c2cc(N3CCCC3)c([N+](=O)[O-])cc2F)CC1	95	8	0	-4	-5	59	x	x
C[C@]12CCC3C(C[C@@H](O)[C@H]4C[C@@H](O)CC[C@]34C)C1CC[C@@H]2O (some centres undefined)	104	0	0	2	-7	-4	96	95
OC(CNCc1ccccc1)c1ccc(Cl)cc1 (centres undefined)	x	0	0	3	-4	x	x	x
COC1C(O)C(C)OC(OC2C(Oc3cccc4c(O)c5c(=O)oc6ccc(C)c7c(=O)oc(c34)c5c67)OC(C)C(O)C2O)C1O (centres undefined)	x	-2	0	-3	0	x	x	x
CNc1ccc2nc3ccccc3[n+](C)c2c1	62*	17	2.7*	-16	-2	-33	62*	110
C[C@]12CCC3C(CC[C@H]4C[C@@H](O)CC[C@]34C)C1C[C@@H](Br)[C@H]2O (some centres undefined)	77	1	0	3	0	156	104	112
SMILES	CR mimetic SO	MPTP block	aDG glyco up	H9c2 protect	FAS-TE inh	SUMO Mot1 rescue	Superoxide pick	DHE counter
CCN1CCN(C(=O)COc2ccc3c(c2)C(=O)CC2(CCN(C(C)=O)CC2)O3)CC1	92	0	0	2	-9	x	x	x
CCOC(=O)c1c(N)n(CCCOC(=O)c2ccco2)c2nc3ccccc3nc12	154	-1	14*	-33	-1	-10	x	x
COCCCn1c(N)c(C(=O)OCCOC)c2nc3ccccc3nc21	80	-2	0	4	-4	35	x	x
CSCCC(c1nnnn1-c1c(C)cccc1C)N1CCC2(CC1)C(=O)NCN2c1ccccc1 (centres undefined)	x	0	0	14	25	x	x	x
CSCCC(NC(=O)CCC(=O)OC1CC[C@H]2[C@@H]3CC[C@H]4CC(=O)CC[C@]4(C)[C@H]3CC[C@]12C)C(=O)O (some centres undefined)	97	1	0	1	0	21	83	105
Cc1ccc[n+](CC(O)Cn2c3ccccc3c3ccccc32)c1 (centres undefined)	52*	0	0	-6	-11	-8	92	91
COc1cc2c(cc1OC)C1[C@H]3C(=CC[C@H]1OC2O)CCN3C (some centres undefined)	119	-1	0	2	-4	7	x	x
C[C@]12CCC3C(CC[C@H]4C[C@@H](O)CC[C@]34C)C1CC[C@@H]2OC(=O)[C@H](N)CCCCN (some centres undefined)	82	0	1	14	-2	52	73	98
O=C1CCC2(O)C3Cc4ccc(O)c5c4C2(CCN3Cc2ccoc2)C1O5 (centres undefined)	x	1	0	9	-8	x	x	x
Cc1cccc(C)c1-n1nnnc1C(c1cccc2ccccc12)N1CCC2(CC1)C(=O)NCN2c1ccccc1 (centres undefined)	x	2	0	-4	-2	x	x	x
CCOc1ccc(C2SCC(=O)Nc3c2c(=O)[nH]n3C2CCCCCC2)cc1 (centres undefined)	62*	3	0	2	-11	-11	105	96
